# According to PMC4336329 (PLoS ONE, 2015):
# The whole screen tested about 310,000 compounds, of which about 14,000 (4.5%) showed an effect of 50% or more. The effect is printed as a negative number. The entries come from a sample that favours strong results as a whole.
# Molecular target: human ether-à-go-go-related gene (hERG) potassium channel (human, UniProt Q12809)
# Assay: primary screen, population patch clamp on CHO cells stably expressing hERG; higher = less effect of the substance
# 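Further: peak tail current of the secondary pulse compared with the same well before compound.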
# Chain of human ether-à-go-go-related gene (hERG) potassium channel (Q12809 whole entry, looked up): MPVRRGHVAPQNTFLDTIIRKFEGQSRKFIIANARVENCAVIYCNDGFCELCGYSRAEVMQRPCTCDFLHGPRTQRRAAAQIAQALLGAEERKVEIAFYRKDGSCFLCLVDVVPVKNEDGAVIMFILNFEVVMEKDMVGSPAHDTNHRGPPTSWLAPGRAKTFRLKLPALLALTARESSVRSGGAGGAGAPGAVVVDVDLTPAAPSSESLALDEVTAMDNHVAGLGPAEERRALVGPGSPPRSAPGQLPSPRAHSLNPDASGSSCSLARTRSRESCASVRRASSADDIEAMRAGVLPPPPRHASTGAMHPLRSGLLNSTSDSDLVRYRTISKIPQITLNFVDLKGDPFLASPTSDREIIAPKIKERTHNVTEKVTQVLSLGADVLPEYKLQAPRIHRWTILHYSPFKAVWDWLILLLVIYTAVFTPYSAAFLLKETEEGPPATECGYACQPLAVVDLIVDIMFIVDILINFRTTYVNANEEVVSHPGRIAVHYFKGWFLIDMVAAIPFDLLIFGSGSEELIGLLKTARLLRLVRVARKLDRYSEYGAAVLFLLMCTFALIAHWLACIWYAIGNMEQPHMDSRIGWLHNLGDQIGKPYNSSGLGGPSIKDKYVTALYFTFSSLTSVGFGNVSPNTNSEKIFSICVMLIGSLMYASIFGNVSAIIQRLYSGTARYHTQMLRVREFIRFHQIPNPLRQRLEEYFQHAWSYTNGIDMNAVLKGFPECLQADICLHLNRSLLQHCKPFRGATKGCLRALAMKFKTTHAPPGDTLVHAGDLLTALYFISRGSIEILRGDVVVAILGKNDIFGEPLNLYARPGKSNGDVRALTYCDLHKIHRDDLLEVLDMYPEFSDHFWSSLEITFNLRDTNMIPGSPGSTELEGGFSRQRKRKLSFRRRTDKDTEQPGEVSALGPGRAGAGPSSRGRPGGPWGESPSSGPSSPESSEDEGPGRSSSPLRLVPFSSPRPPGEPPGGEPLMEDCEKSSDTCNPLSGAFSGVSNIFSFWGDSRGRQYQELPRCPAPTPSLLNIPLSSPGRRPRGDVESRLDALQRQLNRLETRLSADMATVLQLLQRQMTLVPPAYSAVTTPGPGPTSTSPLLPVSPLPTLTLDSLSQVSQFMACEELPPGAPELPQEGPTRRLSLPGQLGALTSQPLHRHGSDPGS
row,Structure (SMILES),"hERG current change (%, negative = inhibition) at 10uM [%]"
1,CCCn1c(SCC(=O)Nc2nccs2)nnc1-c1cccnc1,-0.265
2,Cc1ccc(-c2noc(CN3CCN(c4ccccc4F)CC3)n2)cc1,8.71
3,Cc1c(C)n(CCc2ccccc2)c2ncnc(NCCCN(C)C)c12,-58
4,CCn1nc(C)c(CNC(=O)C2CCC(=O)N(CCc3ccc(Cl)cc3)C2)c1C (stereo not drawn),-21.6
5,COc1cc2c(C(=O)N3CCN(C4CCCCC4)CC3)cn(CC(C)C)c(=O)c2cc1OC,-63.3
6,CCc1ccccc1NC(=O)Cn1nnc(C(=O)NCc2cccs2)c1N,13.8
7,CCCC(c1nnnn1Cc1ccc(F)cc1)N1CCN(C)CC1 (stereo not drawn),-2.88
8,CC1=C(C(=O)Nc2ccccc2)C(c2ccco2)C(C#N)=C(SCC(N)=O)N1 (stereo not drawn),-3.31
9,Cc1ccc(N2CC(C(=O)N3CCC(c4nc5ccccc5[nH]4)CC3)CC2=O)cc1C (stereo not drawn),-46.2
10,COc1ccc(C(=O)NCc2ccon2)cc1OC1CCN(C(C)C)CC1,-45.6
11,CN1C(=O)/C(=N\OC(=O)c2ccccc2Cl)c2ccccc21,-42.8
12,Cc1nn(Cc2ccccc2)c(Cl)c1/C=C/C(=O)OC(C)C(=O)N1CCCC1 (stereo not drawn),18.7
13,COC(=O)c1cc(S(=O)(=O)NCC2CCN(Cc3ccc(C)cc3)CC2)cn1C,-52
14,N#CCCN1CCN(S(=O)(=O)c2ccc(S(=O)(=O)N3CCCC3)cc2)CC1,4.66
15,CCC1Sc2ccccc2N(CC(=O)NC2CC2)C1=O (stereo not drawn),7.59
16,Cl.O=C(COc1ccccc1F)NC1CCN(Cc2ccccc2)CC1,-38.5
17,Cc1cc(NC(=O)CCN2CC(C)OC(C)C2)ccc1Br.Cl (stereo not drawn),-7.73
18,CCOC(=O)c1c(-c2ccc(OC)cc2)oc2ccc(O)cc12,13.1
19,Clc1ccc(OCCCn2ccnc2)c(Br)c1.O=C(O)C(=O)O,-18.6
20,C[C@]12CCC(OC(=O)CCC(=O)O)CC1=CCC1C2CC[C@]2(C)C(=O)CCC12 (stereo partly drawn),11.5
21,Cl.OC(COCc1ccc(Cl)cc1)CN1CCCCC1 (stereo not drawn),-35.8

row,Structure (SMILES),"hERG current change (%, negative = inhibition) at 10uM [%]"
1,Cc1ccc(C(=O)CCC(=O)NCc2ccc(Cl)cc2)cc1,-8.52
2,CCOC(=O)C1CCN(c2nc(-c3ccc(Br)cc3)nc3ccccc23)CC1,-1.89
3,COCCSc1ccccc1C(=O)Nc1ccc2c(c1)OCCO2,5.7
4,CCN(CC)C(=O)C1CCCN(C/C=C/c2ccccc2[N+](=O)[O-])C1 (stereo not drawn),-33
5,O=C(CCc1nc2sc3c(c2c(=O)[nH]1)CCCC3)N1CCN(c2ccccc2)CC1,2.7
6,Cc1ccc(OCCC(=O)Nc2ccc(C)c(F)c2)cc1,-50.6
7,C=CCn1c(=N)n(CC(O)COc2ccccc2OC)c2ccccc21.Cl (stereo not drawn),-67
8,CN(Cc1ccco1)C(=O)C1CCCN(c2ncnc3c2nc2n3CCCCC2)C1 (stereo not drawn),5.57
9,Cn1nc(-c2ccccc2)cc1NC(=O)c1cccs1,5.18
10,COc1cccc(Cn2c(=S)[nH]c3ccc(N4CCOCC4)cc3c2=O)c1,-8.19
11,C=CCC1(CC=C)CCCN1C(=O)C1CCC(=O)N(CCc2ccc(Cl)cc2)C1 (stereo not drawn),-60
12,CC(C)(O)C(=O)NN(Cc1ccccc1)c1ccccc1,16.2
13,CC1=C(C(=O)OC(C)C)C(c2ccncc2)n2ncnc2N1 (stereo not drawn),0.568
14,COc1ccccc1N1CCN(Cc2ccc(OC)c(OC)c2OC)CC1,-35.8
15,COc1ccccc1C(CNC(=O)c1ccc(NS(=O)(=O)c2ccc(F)c(C)c2)cc1)N1CCCC1 (stereo not drawn),-58.1
16,COc1cc(C)c(Cl)c(C)c1S(=O)(=O)NC1CC(C)(C)NC(C)(C)C1,7.91
17,COc1cc(C(=O)OCC(=O)NC(=O)C2CCCCC2)ccc1OC(F)F,15.8
18,COc1ccc(Cl)cc1NC(=O)COC(=O)C1CC1,-0.403
19,C#CCn1cnc2c(cnn2-c2ccc(C)c(C)c2)c1=O,3.21
20,Cl.OCCCN1CCN(CCCOc2ccccc2-c2ccccc2)CC1,-69.6
21,O=C(NCCO)c1ccc(-c2nnc(Nc3ccc(O)cc3)c3ccccc23)cc1,16.8

row,Structure (SMILES),"hERG current change (%, negative = inhibition) at 10uM [%]"
1,CCc1n[nH]c(=S)n1N=C1CCC(C)CC1 (stereo not drawn),19.1
2,CCCOc1ccc(/C=N/NC(=O)CN2CCCCC2)cc1,-49.7
3,COc1ccccc1NC(=O)Nc1ccccc1C#N,15.6
4,O=S(=O)(c1ccccc1)C(/C=N\O)/C=C/c1ccccc1 (stereo not drawn),4.57
5,NC(=S)NC1CC2CC1C1C=CCC21 (stereo not drawn),6.66
6,Cc1ccc(NC(=S)NCCN(C2CCCCC2)C2CCCC2)cc1C,-68.1
7,S=c1nccc(-c2ccc(Cl)cc2)[nH]1,15.4
8,COc1ccc(N2CCN(C(=O)CCCSc3nc4ccccc4[nH]3)CC2)cc1,-62.3
9,COc1ccc(S(=O)(=O)N2CCC(C(=O)N3CCc4ccccc4C3)CC2)cc1C,-19.7
10,O=C(NCCC1CCCCN1S(=O)(=O)c1ccccc1)C(=O)Nc1ccccc1 (stereo not drawn),-12.3
11,O=C(Nc1ccccc1)/C(=C/c1cccnc1)NC(=O)c1ccco1,-4.49
12,COc1cccc(C(=O)N(CN2CCCC2=O)c2cccc(Cl)c2)c1,-25.4
13,O=[N+]([O-])c1ccc(CN2CCCCCC2)cc1,-32.8
14,N#Cc1ccc(OCC(O)CN2CCN(C(c3ccccc3)c3ccccc3)CC2)cc1 (stereo not drawn),-72.1
15,CN(Cc1ccc2ccccc2c1)C(=O)c1ccc(C(F)(F)F)cc1,26.1
16,CN1CCN(CCc2nc3cc(NC(=O)c4ccco4)ccc3n2C)CC1,4.18
17,O=S(=O)(c1ccc(NC(=S)N2CCN(c3ccc(O)cc3)CC2)cc1)N1CCOCC1,2.83
18,COc1ccc(-[n+]2c(C)cc(/C=C3\Sc4ccccc4N3C)cc2C)cc1.[I-],-60.2
19,OCCCNc1nc(-c2ccc(Cl)cc2)nnc1-c1ccc(Br)cc1,-61.5
20,CC(=O)Nc1ccc(S(=O)(=O)NC2=NCN(C)CN2)cc1,2.76
21,CC1=C(C(=O)OC(C)C)C(c2ccccc2)NC(=S)N1C (stereo not drawn),2.43

row,Structure (SMILES),"hERG current change (%, negative = inhibition) at 10uM [%]"
1,COc1ccc(CNC(=O)CN(Cc2ccc(Cl)cc2)S(C)(=O)=O)cc1,-45.4
2,CC(C)c1c(O)nc(SCc2ccccc2)[nH]c1=O,11.5
3,COc1ccc(-c2cc(C(F)(F)F)nc(SCC(=O)NCCCN3CCOCC3)n2)cc1,-14
4,CC(=O)c1ccc(OC(=O)Cc2cccc3ccccc23)cc1,3.13
5,COc1ccc2cc(C(=O)N3CCC(Cc4ccccc4)CC3)[nH]c2c1,25.5
6,CCC1CSC(Nc2ccc(C(=O)/C=C/c3ccc(OC)c(OC)c3)cc2)=N1 (stereo not drawn),-52.4
7,COc1ccc(-n2cc(-c3ccccc3)c3c(N4CCN(CCO)CC4)ncnc32)cc1,-42
8,Cc1ccccc1NC(=O)Cn1c(=O)sc2ccccc21,-0.661
9,Cc1cc(N(C)Cc2ccccc2)nc2cc(O)ccc12,-56.4
10,COc1ccc(Cl)cc1NC(=O)CN1CCN(S(=O)(=O)c2ccc(F)cc2)CC1,-43.8
11,CCC(C)[C@H](NC(=O)NCc1ccc(OC)c(OC)c1)C(=O)O (stereo partly drawn),7.82
12,O=C(CN1CCCC1)Nc1ccc(Oc2ccc(NC(=O)CN3CCCC3)cc2)cc1,17.3
13,c1ccc(CN2CCN(Cc3c[nH]c4ccccc34)CC2)cc1,-30.2
14,Cc1cc(-n2cccn2)ccc1CN1CCN(CC(C)C)C(CCO)C1 (stereo not drawn),-45.5
15,CC(C)(C)NC(=S)N/N=C/c1cc(Br)c(O)c(Br)c1,29.8
16,Cc1cccn2c(=O)nc(SCC(=O)N3CCC(Cc4ccccc4)CC3)nc12,-78.9
17,O=C(c1ccc(=O)oc1)N1CCN(C(c2ccccc2)c2ccccc2)CC1,-32.2
18,CC1=CN2C(=NC(=O)CC2(C)C(=O)N(CC(=O)NC2CCCC2)Cc2ccccc2)C=C1 (stereo not drawn),9.32
19,COc1ccc(CNC(=O)CCCn2nc(C)n3c(cc4sccc43)c2=O)cc1,-1.61
20,O=C(N/N=C/c1cc([N+](=O)[O-])ccc1O)c1cccc(N2CCCC2=O)c1,3.22
21,CO/N=C/NC(=O)NOCc1ccc(Cl)cc1Cl,-11.5
